Screening results (PubChem)
VP16 counter = VP16 counterscreen qHTS for inhibitors of ROR gamma transcriptional activity; AID 2546, 2010; 310,000 compounds, 3.5% hits; Drosophila S2 Gal4-VP16 UAS-luciferase, luminescence, 20 h; Potency, µM (series often up to 53.6 µM), hits mostly inhibitors;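 also: Gal4-VP16 expression switched on by copper sulfate through the metallothionein promoter; nearly all actives have a fitted effect of over 50% in size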
ERG-DNA inh = qHTS for Small Molecule Inhibitors of the ERG Ets/DNA interaction. fluorescence polarization, His-ERG Ets domain / labelled DNA. 370,000 compounds, 0.028% hits. Potency, µM (top dose mostly 76.9 µM), most hits filed as inhibitors. Transcriptional regulator ERG (Homo sapiens), P11308. AID 624246, 2012; active = well fitted inhibition curve with a large enough effect in the polarisation, with a control signal flat; inconclusive = small, poorly fitted or top-dose-only effect, or effect the other way, or a change in a side signal; inactive = no such curve, though single readings can be large or run the other way; the % refers to the polarisation;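 also: polarization taken with two DNA probes labelled with fluorescein and Texas red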
Target sequence (P11308 whole entry, looked up, the tested form may be a part): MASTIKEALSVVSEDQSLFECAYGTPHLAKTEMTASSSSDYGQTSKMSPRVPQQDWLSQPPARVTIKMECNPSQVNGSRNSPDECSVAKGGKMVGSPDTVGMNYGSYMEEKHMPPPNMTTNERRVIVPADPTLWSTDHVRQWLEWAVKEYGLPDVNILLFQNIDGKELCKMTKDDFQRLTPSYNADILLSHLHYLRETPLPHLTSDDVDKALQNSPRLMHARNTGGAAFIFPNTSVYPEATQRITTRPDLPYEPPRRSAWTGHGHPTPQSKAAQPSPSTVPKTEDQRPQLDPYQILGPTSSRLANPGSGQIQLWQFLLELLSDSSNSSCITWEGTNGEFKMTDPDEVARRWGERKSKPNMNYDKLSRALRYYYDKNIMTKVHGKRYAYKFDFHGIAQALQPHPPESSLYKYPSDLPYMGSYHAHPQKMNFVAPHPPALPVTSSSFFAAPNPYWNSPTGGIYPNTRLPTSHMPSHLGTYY
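His-tagged ERG Ets domain (1 uM in the protein solution; 300mM KCl, 50mM Tris-HCl, 1mM EDTA, 1mM DTT, pH 7.5) received compound, then a probe mix of 5 nM fluorescein-DNA and 100nM Texas-615-DNA. Fluorescence polarization was read for both dyes.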
Giardia killer = Small Molecules that selectively kill Giardia lamblia: qHTS. activity change, % at 7.66 µM, hits read low. 340,000 compounds, 0.15% hits. Giardia lamblia trophozoite viability; in the data active = activity change below about -80%; inconclusive = between about -30% and that limit;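 also: parasites exposed to compound for two days anaerobically before the ATP read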
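Compounds were tested on trophozoites seeded at 100 cells/well and held 48 hrs at 37 deg C anaerobically. An ATP-based luminescent kit measured the remaining live cells.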
RORgamma inh = qHTS for inhibitors of ROR gamma transcriptional activity; Nuclear receptor ROR-gamma (Mus musculus), P51450; Potency, µM (series often up to 53.6 µM), most hits filed as inhibitors; Drosophila S2 Gal4-RORgamma UAS-luciferase reporter, 20 h; AID 2551, 2010; 310,000 compounds, 5.4% hits; also: nearly all actives have a fitted effect of over 60% in size
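Compounds are pin-transferred onto Drosophila Schneider cells expressing a copper-inducible Gal4–ROR gamma transactivation domain fusion. After 1 hr, copper sulfate is added to 700 uM final; luciferase is read 20 hr later.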
Integrin act MD = qHTS for Activators of Integrin-Mediated Alleviation for Muscular Dystrophy; AID 624291, 2012; Potency, µM (top dose mostly 38.3 µM), usual class: activators; alpha7betagal myoblasts, beta-gal FDG fluorescence, 48 h; 350,000 compounds, 0.064% hits; also: nearly all actives have a fitted effect of over 60% in size
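alpha7betagal+/- myoblasts (passage 13, 250/well) treated 48 h at 37C with compounds at 1:260 dilution of DMSO stock. Lysed, then beta-galactosidase activity read as FDG fluorescence (ex 480/em 540) after 30 min, with pre-read for autofluorescence.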
Hits are given with their value; [ ] = dose if it differs, or a comment. Only a selection was taken, and hits are over-represented in it overall. Unless noted, calls follow the shape of the dose curve; as a rule, active = well fitted curve in the direction sought with a large enough effect; inconclusive = small, poorly fitted or top-dose-only effect, or another doubt; inactive = no such curve, though single readings can be large; an effect the other way counts as inactive or inconclusive.

`C/C(=N\Nc1nc(C(=O)O)cs1)c1ccccc1` gave VP16 counter 5.01µM, ERG-DNA inh inactive, Giardia killer inactive, RORgamma inh 0.631µM and Integrin act MD inactive.
Screening CCCc1ccc(C(=O)NC(=O)c2ccccc2O)cc1 returned VP16 counter 1.6µM, ERG-DNA inh inactive, Giardia killer inactive, RORgamma inh 2.8µM and Integrin act MD inactive.
O=C(COC(=O)C1CCN(c2ccc(C(F)(F)F)cn2)CC1)Nc1ncc(Cl)cc1Cl was read as ERG-DNA inh inactive, Giardia killer inactive and Integrin act MD inactive.
`CN(C)c1ccc(/C=C2/SC(=O)N(CCN=C3NS(=O)(=O)c4ccccc43)C2=O)cc1` gave VP16 counter inactive, ERG-DNA inh inactive, Giardia killer inactive, RORgamma inh inactive and Integrin act MD inactive.
CS(=O)(=O)c1ccc(Cl)c(NC(=O)c2cc(S(=O)(=O)N3CCOCC3)ccc2N2CCCC2)c1 was read as ERG-DNA inh inactive, Giardia killer inactive and Integrin act MD inactive.
CC(C)c1noc(-c2ccccc2OCC(=O)Nc2ccc([N+](=O)[O-])cc2)n1 was read as ERG-DNA inh inactive.
COc1cccc(C2C(C(C)=O)=C(O)C(=O)N2CCc2c[nH]c3ccccc23)c1 (stereo not drawn) was read as VP16 counter inactive, ERG-DNA inh inactive, Giardia killer inactive, RORgamma inh 112µM and Integrin act MD inactive.
Screening CCc1ccccc1N1C(=O)N(Cc2cc(=O)n3ccccc3n2)c2ccccc2S1(=O)=O returned ERG-DNA inh inactive.
O=C(Nc1nccs1)c1ccccn1 was read as VP16 counter 13µM, ERG-DNA inh inactive, Giardia killer inactive, RORgamma inh 2.5µM and Integrin act MD inactive.
Screening CCn1ncc(Br)c1C(=O)Nc1ccc(OC(F)(F)F)cc1 returned VP16 counter inactive, ERG-DNA inh inactive, Giardia killer inactive, RORgamma inh inactive and Integrin act MD inactive.
For O=C(c1ccc(=O)oc1)N1CCCc2ccccc21 the results were VP16 counter inactive, ERG-DNA inh inactive, Giardia killer inactive, RORgamma inh inactive and Integrin act MD inactive.
`CN(C)Cc1nc2c(c(=O)[nH]1)C(C)(C)Cc1ccccc1-2` gave VP16 counter inconclusive, ERG-DNA inh inactive, Giardia killer inactive, RORgamma inh inconclusive and Integrin act MD inactive.
`COc1ccc(N2CCN(C(=O)c3ccc(Cn4nc(C)c([N+](=O)[O-])c4C)o3)CC2)cc1` gave ERG-DNA inh inactive, Giardia killer inactive and Integrin act MD inactive.
Screening CN1CCC(NC(=S)Nc2cccc([N+](=O)[O-])c2)CC1 returned VP16 counter inactive, ERG-DNA inh inactive, Giardia killer inactive, RORgamma inh inactive and Integrin act MD inactive.
Screening C=C(C)CN1C(=O)C2(OCCO2)c2cc(Br)ccc21 returned ERG-DNA inh inactive, Giardia killer inactive and Integrin act MD inactive.
For Cc1nn(CCC(N)=S)c2nc(-c3cccs3)cc(C(F)(F)F)c12 the results were VP16 counter 6.31µM, ERG-DNA inh inactive, Giardia killer inactive, RORgamma inh 7.08µM and Integrin act MD inactive.
Cc1cccc(NC(=O)CSc2nnc(CNC(=O)c3c(F)cccc3Cl)o2)c1C was read as ERG-DNA inh inactive.
Screening CC(OC(=O)CCc1nc2ccccc2c(=O)[nH]1)C(=O)c1ccc(C(C)(C)C)cc1 (stereo not drawn) returned VP16 counter 5.62µM, ERG-DNA inh inactive, Giardia killer inactive, RORgamma inh inconclusive and Integrin act MD inactive.
Screening O=C(N/N=C\c1ccccn1)C1c2ccccc2Oc2ccccc21 returned VP16 counter inconclusive, ERG-DNA inh inactive, Giardia killer inactive, RORgamma inh 7.94µM and Integrin act MD inactive.
Screening Cn1ncc([N+](=O)[O-])c1C(=O)Nc1ccccc1Cl returned VP16 counter inactive, ERG-DNA inh inactive, Giardia killer inactive, RORgamma inh inactive and Integrin act MD inactive.
`Cc1ccccc1-c1nc(-n2ccnc2)c2ccccc2n1` gave VP16 counter inactive and RORgamma inh 10µM.
For CC(C)CNC(=O)NC1(C(F)(F)F)Oc2ccccc2O1 the results were VP16 counter inactive, ERG-DNA inh inactive, Giardia killer inactive, RORgamma inh inactive and Integrin act MD inactive.
For COc1ccc(-c2cn3nc(C)c(C)nc3n2)cc1OC the results were ERG-DNA inh inactive, Giardia killer inactive and Integrin act MD inactive.
Screening COc1cc(NC(=O)c2ccc([N+](=O)[O-])o2)ccc1NC(=O)c1cccs1 returned VP16 counter inactive, ERG-DNA inh inactive, Giardia killer -102, RORgamma inh inconclusive and Integrin act MD inactive.
For Cc1cc(C(=O)COC(=O)c2ccc3c(c2)OCO3)c(C)n1Cc1cccs1 the results were VP16 counter inactive, ERG-DNA inh inactive, Giardia killer inactive, RORgamma inh inactive and Integrin act MD inactive.
For S=c1nc(NCCc2ccccc2Cl)c2ccccc2[nH]1 the results were VP16 counter 6.31µM, ERG-DNA inh inactive, Giardia killer inactive, RORgamma inh 1.58µM and Integrin act MD inactive.
For Cc1ccc(NC(=O)CN2C(=O)N/C(=C/c3ccc(C)o3)C2=O)cc1 the results were VP16 counter inconclusive, ERG-DNA inh inactive, Giardia killer inactive, RORgamma inh inactive and Integrin act MD inactive.
Screening CCCCn1c(N)c(N(CCOC)C(=O)c2cc(-c3ccccc3Cl)nc3ccccc23)c(=O)[nH]c1=O returned ERG-DNA inh inactive, Giardia killer inactive and Integrin act MD inactive.
Screening CC1CC(C)(C)NC(=S)N1CCC(=O)N1c2ccccc2CC1C (stereo not drawn) returned VP16 counter 18µM, ERG-DNA inh inactive, Giardia killer inactive, RORgamma inh 4µM and Integrin act MD inactive.
`S=C(Nc1ccc(Oc2ccccc2)cc1)N(CCCN1CCOCC1)Cc1ccccn1` gave VP16 counter inactive, ERG-DNA inh inactive, Giardia killer inactive, RORgamma inh 14µM and Integrin act MD inactive.
Screening Cc1ccc(S(=O)(=O)c2cc3c(=O)n4ccccc4nc3n(Cc3ccco3)c2=N)cc1C returned VP16 counter 18µM, ERG-DNA inh inactive, Giardia killer inactive, RORgamma inh inconclusive and Integrin act MD inactive.
C#CCn1c(=NC(=O)CSC(C)=O)sc2cc(F)ccc21 was read as VP16 counter inactive, ERG-DNA inh inactive, Giardia killer inactive, RORgamma inh 2.5µM and Integrin act MD inactive.
For O=C(/C=C/c1c(Cl)nc2ccccn12)Nc1ccc(F)cc1 the results were VP16 counter inconclusive, ERG-DNA inh inactive, Giardia killer inactive, RORgamma inh inactive and Integrin act MD inactive.
Screening CNC(=S)N/N=C/c1cn(Cc2c(F)cccc2Cl)c2ccccc12 returned VP16 counter 5µM, ERG-DNA inh inactive, Giardia killer inactive, RORgamma inh 0.45µM and Integrin act MD inactive.
Cc1ccc(-n2[nH]c(=O)c(-c3ccccn3)c2C)cc1 was read as VP16 counter 2.82µM, ERG-DNA inh inactive, Giardia killer inactive, RORgamma inh 1.26µM and Integrin act MD inactive.
`COc1cc2nc(SCc3ccc(Cl)cc3Cl)n(Cc3cccs3)c(=N)c2cc1OC` gave VP16 counter 16µM, ERG-DNA inh inactive, Giardia killer inactive, RORgamma inh inconclusive and Integrin act MD inactive.
For O=C(c1ccccc1O)N1N=C(c2ccccc2)CC1(O)C(F)(F)F (stereo not drawn) the results were VP16 counter inconclusive, ERG-DNA inh inactive, Giardia killer inactive, RORgamma inh 8.91µM and Integrin act MD inactive.
